We go through 9 molecules from PubChem BioAssay (NCI).

Among the test systems are SR leukemia; OVCAR-8 ovarian; OVCAR-5 ovarian; OVCAR-4 ovarian; IGROV1 ovarian; OVCAR-3 ovarian; HS 578T breast; NCI/ADR-RES ovarian; T-47D breast; BT-549 breast; MDA-MB-435 melanoma; SW-620 colon; MCF7 breast; HCT-116 colon; HCC-2998 colon; KM12 colon; RPMI-8226 leukemia; SK-OV-3 ovarian.
Holding throughout (assay): NCI-60 one-dose screen, 48 h (100 = growth as untreated, 0 = no growth, -100 = all killed)
Holding throughout (conditions): 10 µM unless noted

This is part of a sample that, as a whole, favours compounds with a hit. Of some 83,000 tested, about 20% had one in any assay.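 Plates (96-well) were seeded with cells, treated with compound at one concentration, and incubated for 48 hours before percent growth was determined.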 A number with no mark means an inactive call. Activity calls are given as the source filed them. How the source made its calls: active means growth percent below 10; inactive means the rest.

Turning to `N=C(N)c1ccc(-c2ccc(-c3cncc4ccccc34)s2)cc1F`, the growth in the assay on SR leukemia is -3.96% (active); with OVCAR-8 ovarian it was -51.6% (active); in the assay with OVCAR-5 ovarian, -94.7% (active); with OVCAR-4 ovarian, -78.6% (active); in the assay on IGROV1 ovarian, -87.5% (active); in the assay with OVCAR-3 ovarian, -91.6% (active). The growth with HS 578T breast was 88.9%; in the assay with NCI/ADR-RES ovarian, 1.93% (active); in the assay with T-47D breast it was -63.3% (active); with BT-549 breast, 89.5%; in the assay with MDA-MB-435 melanoma, -90.5% (active); in the assay with SW-620 colon it was -62.1% (active). Also, the growth is -68.6% (active) in the assay on MCF7 breast, -87.8% (active) with HCT-116 colon, -98.2% (active) in the assay on HCC-2998 colon and -89.4% (active) in the assay on KM12 colon.
For `CN(C)c1oc(C2OC2c2ccccc2)nc1C#N` (stereo unspecified), the growth was 98.3% in the assay on RPMI-8226 leukemia; 85.4% in the assay on OVCAR-8 ovarian; 89.6% with OVCAR-5 ovarian; 109% in the assay with OVCAR-4 ovarian; 79.2% in the assay on SK-OV-3 ovarian; 90.6% in the assay on IGROV1 ovarian. Also, the growth with OVCAR-3 ovarian was 105%; with HS 578T breast, 90.1%; with NCI/ADR-RES ovarian it was 100%; in the assay with T-47D breast, 89.5%; in the assay on BT-549 breast, 95.6%; in the assay on MDA-MB-435 melanoma, 101%. Also, the growth in the assay on SW-620 colon was 94.3%; in the assay with MCF7 breast it was 90.5%; in the assay with HCT-116 colon, 90.2%; in the assay on HCC-2998 colon it was 97.3%; in the assay on KM12 colon, 103%.
Take `COc1ccc(Nc2[nH]n3c(=O)cc(-c4ccccc4)nc3c2C(=O)Nc2ccc(C)cc2)c(OC)c1`: the growth in the assay with RPMI-8226 leukemia was 108%; in the assay with OVCAR-8 ovarian, 79.4%; in the assay on OVCAR-5 ovarian it was 92%; in the assay with OVCAR-4 ovarian, 89.6%; with SK-OV-3 ovarian it was 91.2%; with IGROV1 ovarian, 102%. Besides, the growth was 98.7% in the assay on OVCAR-3 ovarian; 78.1% in the assay with HS 578T breast; 108% in the assay with NCI/ADR-RES ovarian; 83.8% in the assay with T-47D breast; 92.9% with BT-549 breast; 96.8% with MDA-MB-435 melanoma. Further, the growth with SW-620 colon is 99.5%; with MCF7 breast, 99.6%; in the assay on HCT-116 colon it was 84.2%; in the assay with HCC-2998 colon it was 111%; with KM12 colon, 106%.
`Cc1cc(C)n(-c2nnc3n2N=C(c2ccc(-c4ccccc4)cc2)CS3)n1`: the growth is 37.2% in the assay with RPMI-8226 leukemia; 52.5% in the assay with OVCAR-8 ovarian; 83.8% with OVCAR-5 ovarian; 74.7% in the assay with OVCAR-4 ovarian; 56.8% with SK-OV-3 ovarian; 69.6% in the assay with IGROV1 ovarian. The growth was 15.6% in the assay on OVCAR-3 ovarian; 49.2% with HS 578T breast; 35% in the assay with NCI/ADR-RES ovarian; 48.7% in the assay on T-47D breast; 48.7% with BT-549 breast; -7.2% (active) in the assay with MDA-MB-435 melanoma. The growth is 36.7% with SW-620 colon; 28% in the assay with MCF7 breast; 41.8% with HCT-116 colon; 76.8% with HCC-2998 colon; 53% in the assay with KM12 colon.
As for `O=C(Nc1cccc(-n2cc(-c3ccncc3)c(-c3ccc(Cl)c(O)c3)n2)c1)c1ccccc1`, the growth was 60.5% in the assay with RPMI-8226 leukemia; 50.9% in the assay on OVCAR-8 ovarian; 115% in the assay on OVCAR-5 ovarian; 40.7% in the assay with OVCAR-4 ovarian; 80.1% in the assay with SK-OV-3 ovarian; 88% with IGROV1 ovarian. Moreover, the growth is 82.1% in the assay with OVCAR-3 ovarian; 48.4% in the assay on HS 578T breast; 62.7% in the assay on NCI/ADR-RES ovarian; 73.9% in the assay on T-47D breast; 83.4% with BT-549 breast; 56.2% with MDA-MB-435 melanoma. Besides, the growth with SW-620 colon was 76.9%; in the assay with MCF7 breast, 62.6%; in the assay on HCT-116 colon it was 57.8%; in the assay with HCC-2998 colon, 76.8%; in the assay with KM12 colon, 70.1%.
Take `COc1cc(-c2nn(-c3cccc(NC(=O)c4ccccc4)c3)cc2-c2ccncc2)ccc1Cl`: the growth with RPMI-8226 leukemia was 9.39% (active); in the assay with OVCAR-8 ovarian it was 19.6%; in the assay with OVCAR-5 ovarian, 66.4%; in the assay with OVCAR-4 ovarian, 46.5%; in the assay with SK-OV-3 ovarian, 42.1%; with IGROV1 ovarian, 47.4%. Further, the growth was 0.0228% (active) in the assay with OVCAR-3 ovarian; -1.34% (active) with HS 578T breast; 0.342% (active) in the assay with NCI/ADR-RES ovarian; 21.8% in the assay on T-47D breast; 1.29% (active) in the assay on BT-549 breast; -57.9% (active) in the assay with MDA-MB-435 melanoma. Moreover, the growth with SW-620 colon was 18.4%; with MCF7 breast, 4.67% (active); in the assay with HCT-116 colon, 8.58% (active); in the assay on HCC-2998 colon it was 20.1%; in the assay with KM12 colon it was 12.3%.
Take `Nc1nnc(-c2ccc3ccccc3c2O)o1`: the growth was 90.8% with RPMI-8226 leukemia; 97.6% with OVCAR-8 ovarian; 102% in the assay on OVCAR-5 ovarian; 81.2% with OVCAR-4 ovarian; 105% with SK-OV-3 ovarian; 86% with IGROV1 ovarian. Besides, the growth in the assay on OVCAR-3 ovarian was 99.2%; in the assay with HS 578T breast it was 97.9%; in the assay on NCI/ADR-RES ovarian it was 84.5%; in the assay on T-47D breast it was 87.2%; in the assay with BT-549 breast it was 103%; with MDA-MB-435 melanoma, 110%. In addition, the growth in the assay on SW-620 colon is 84.9%; in the assay on MCF7 breast, 94%; in the assay on HCT-116 colon it was 88.5%; with KM12 colon it was 99.4%.
As for `CCCCCCCC[C@@H](O)CC(=O)N[C@@H](CC(N)=O)C(=O)N[C@@H](CCC(N)=O)C(=O)N[C@@H](CC(=O)c1cc(C)cc(O)c1C(=O)c1c(O)cccc1O)CC(C)C`, the growth with RPMI-8226 leukemia is 10.9%; in the assay on OVCAR-8 ovarian it was 47.6%; in the assay on OVCAR-5 ovarian it was 39.9%; in the assay with OVCAR-4 ovarian, 41.1%; with SK-OV-3 ovarian, 63.4%; in the assay with IGROV1 ovarian, 15.1%. The growth in the assay with OVCAR-3 ovarian was -3.89% (active); in the assay with HS 578T breast it was 26.9%; in the assay on NCI/ADR-RES ovarian, 93.7%; in the assay on T-47D breast, -3.58% (active); in the assay on BT-549 breast, -1.45% (active); in the assay on MDA-MB-435 melanoma it was -39.6% (active). Also, the growth with SW-620 colon was 18.3%; in the assay with MCF7 breast, 29.9%; with HCT-116 colon, -9.35% (active); in the assay on HCC-2998 colon, -72.6% (active); in the assay on KM12 colon it was 1.64% (active).
In the case of `COc1ccc(-c2[nH]nc(N)c2-c2cc(OC)c3c(c2)OCO3)cc1`, the growth in the assay with RPMI-8226 leukemia was 81.3%; with OVCAR-8 ovarian, 77.2%; in the assay on OVCAR-5 ovarian, 70%; in the assay on OVCAR-4 ovarian, 89.3%; in the assay with SK-OV-3 ovarian, 76.7%; with IGROV1 ovarian it was 73.9%. The growth in the assay on OVCAR-3 ovarian was 64.9%; with HS 578T breast, 40.4%; with NCI/ADR-RES ovarian, 8.74% (active); in the assay on T-47D breast it was 62%; with BT-549 breast, 59.2%; in the assay with MDA-MB-435 melanoma, -12.8% (active). Also, the growth in the assay with SW-620 colon is 20.5%; in the assay with MCF7 breast it was 32.3%; in the assay on HCT-116 colon it was 30.9%; in the assay with HCC-2998 colon, 44.3%; in the assay with KM12 colon it was 27.8%.
